We go through seven molecules from PubChem BioAssay (NCATS).

One assay relates to CRL-7250. The assay is described as follows: Cytotoxic Profiling of Annotated Libraries Using Quantitative High-Throughput Screening (AID 1296008). Also: nearly all actives have a fitted effect of over 60% in size. Also: potency is read from the fitted curve at half-maximal effect. As to max response: % is scaled to controls: 0 for no effect and ±100 for the full control effect. The settings on record: Five cell lines viability, CellTiter-Glo ATP luminescence, 48-72 h; max response: hits give low values. The procedure, abridged: (§1)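 Cells exposed to compounds for 48 or 72 hr at 37 degrees Celsius. Viability read as ATP-coupled luminescence with CellTiter-Glo after 10 min at room temperature.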

Assay [1] concerns HaCat. The assay is described as above. The settings on record: Five cell lines viability, CellTiter-Glo ATP luminescence, 48-72 h; max response: hits give low values. The procedure, abridged:
as §1
A general note: Cellular ATP, detected with luciferase, serves as a proxy for viable cell number.

For a further assay, the system named is KB-3-1. The description is as above. Particulars: Five cell lines viability, CellTiter-Glo ATP luminescence, 48-72 h; max response: hits give low values. The procedure, abridged: as §1
In another assay the test system is NIH3T3. The assay is described as above. Particulars: Five cell lines viability, CellTiter-Glo ATP luminescence, 48-72 h; max response: hits give low values. An outline of the steps: as §1
The test system of a further assay is MCC-13. The assay is described as follows: qHTS assay to identify novel small-molecules to repurpose for Merkel cell carcinoma treatment (AID 1296009). Also: nearly all actives have a fitted effect of over 60% in size. Also: potency is read from the fitted curve at half-maximal effect. The settings on record: MCC and control cell lines, CellTiter-Glo viability, 72 h; series mostly up to 46 µM. The procedure, abridged: (§2)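 Cells were treated for 72 hr at 37 degree celsius with compounds in 8- or 11-point dose response. Viability was read by CellTiter-Glo luminescence, normalized to no-cell (cytotoxicity) and DMSO controls.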
For orientation: In qHTS, concentration-response curves come from the screen itself.

The test system of a further assay is MCC-26. The assay is described as above. Particulars: MCC and control cell lines, CellTiter-Glo viability, 72 h; series mostly up to 46 µM. An outline of the steps: as §2
In a further assay the test system is MKL-1. Described as above. The settings on record: MCC and control cell lines, CellTiter-Glo viability, 72 h; series mostly up to 46 µM. The procedure, abridged:
as §2

For the next assay, the system named is MKL-2. The assay is described as above. Particulars: MCC and control cell lines, CellTiter-Glo viability, 72 h; series mostly up to 46 µM. An outline of the steps: as §2
A further assay deals with UISO. The description is as above. Particulars: MCC and control cell lines, CellTiter-Glo viability, 72 h; series mostly up to 46 µM. An outline of the steps:
as §2

The test system of a further assay is WaGa. The description is as above. Particulars: MCC and control cell lines, CellTiter-Glo viability, 72 h; series mostly up to 46 µM. The procedure, abridged: as §2
The next assay concerns C33A. The assay is described as follows: Primary qHTS to identify gynecologic anti-cancer compounds using libraries of approved drugs and bioactive compounds (AID 1345084). Also: % is scaled to controls: 0 for no effect and ±100 for the full control effect; nearly all actives have a fitted effect of over 55% in size. The settings on record: Gynecologic cancer cell panel viability, ATPlite luminescence, 48 h; series mostly up to 57.5 µM. The procedure, abridged:
(§3)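 In this quantitative HTS, cell killing is estimated from loss of ATP-dependent luciferase light. Cells see five compound concentrations over a 48 h exposure.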

A further assay relates to CAOV3. Described as above. The settings on record: Gynecologic cancer cell panel viability, ATPlite luminescence, 48 h; series mostly up to 57.5 µM. The procedure, abridged:
as §3

The test system of the next assay is TAB109. The assay is described as follows: qHTS profiling for inhibitors of Plasmodium falciparum proliferation (AID 504749). Also: nearly all actives have a fitted effect of over 60% in size. Also: potency is read from the fitted curve at half-maximal effect. Particulars: P. falciparum in erythrocytes, SYBR Green DNA, 72 h; series mostly up to 28.7 µM. An outline of the steps: (§4)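 P. falciparum-infected erythrocytes (0.3% parasitemia, 2.5% hematocrit) incubated with compound 72 h at 37 C, 5% CO2. Parasite DNA detected by SYBR Green after lysis, overnight at room temperature; normalised to 0.29 uM artemisinin and DMSO.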

For a further assay, the system named is TAB113. Described as above. The settings on record: P. falciparum in erythrocytes, SYBR Green DNA, 72 h; series mostly up to 28.7 µM. The procedure, abridged:
as §4

For another assay, the system named is TAB165. Described as above. The settings on record: P. falciparum in erythrocytes, SYBR Green DNA, 72 h; series mostly up to 28.7 µM. An outline of the steps:
as §4

In the next assay the test system is W2. The assay is described as above. Particulars: P. falciparum in erythrocytes, SYBR Green DNA, 72 h; series mostly up to 28.7 µM. An outline of the steps: as §4
Assay [2] concerns HACAT. The assay is described as follows: qHTS assay to identify novel small-molecules to repurpose for Merkel cell carcinoma treatment (AID 1296009). Also: nearly all actives have a fitted effect of over 60% in size. Also: potency is read from the fitted curve at half-maximal effect. The settings on record: MCC and control cell lines, CellTiter-Glo viability, 72 h; at 44.8 µM (top of the series) unless noted. The procedure, abridged: as §2
The test system of a further assay is HEK293. The assay is described as follows: Cytotoxic Profiling of Annotated Libraries Using Quantitative High-Throughput Screening (AID 1296008). Also: nearly all actives have a fitted effect of over 60% in size. Also: potency is read from the fitted curve at half-maximal effect. As to max response: % is scaled to controls: 0 for no effect and ±100 for the full control effect. Particulars: Five cell lines viability, CellTiter-Glo ATP luminescence, 48-72 h; max response: hits give low values. The procedure, abridged: as §1
The test system of another assay is HEK293T. The assay is described as follows: qHTS assay to identify novel small-molecules to repurpose for Merkel cell carcinoma treatment (AID 1296009). Also: nearly all actives have a fitted effect of over 60% in size. Also: potency is read from the fitted curve at half-maximal effect. Particulars: MCC and control cell lines, CellTiter-Glo viability, 72 h; at 44.8 µM (top of the series) unless noted. The procedure, abridged: as §2

Results filed as inconclusive are left out. Unmarked numbers belong to inactive results. Calls of active or inactive are those of the source. Calls follow the shape of the dose curve; as a rule, active = well fitted curve in the direction sought with a large enough effect; inconclusive = small, poorly fitted or top-dose-only effect, or another doubt; inactive = no such curve, though single readings can be large; an effect the other way counts as inactive or inconclusive.

In the case of `COc1ccc(S(=O)(=O)N2c3ccc(Cl)cc3[C@@](O)(c3ccccc3Cl)[C@H]2C(=O)N2CCC[C@@H]2C(N)=O)cc1OC`, the max response is -16.1% in the assay on CRL-7250, -3.91% with HaCat [1], -5.62% with KB-3-1 and 1.04% with NIH3T3. Further, the Potency result with MCC-13, in the assay on MCC-26, in the assay on MKL-1, in the assay on MKL-2, in the assay with UISO and with WaGa was “inactive” in each case. Also, the Potency result in the assay with C33A and with CAOV3 was “inactive” throughout.
Turning to `Cc1ccc(O)c([C@H](CCN(C(C)C)C(C)C)c2ccccc2)c1`, the Potency was 3.55 µM (active) in the assay with TAB109, 3.98 µM (active) in the assay with TAB113, 2.24 µM (active) with TAB165 and 0.849 µM (active) in the assay on W2. Further, the max response in the assay on CRL-7250 is -4.37%; with KB-3-1, -10.6%; with NIH3T3 it was -1.6%. The result in the assay on HaCat [1] and with HACAT [2] was inactive. For the same molecule, the Potency result in the assay with MCC-13, in the assay with MCC-26, in the assay on MKL-1, in the assay with MKL-2, in the assay on UISO and in the assay with C33A was “inactive” each time. For the same molecule, in the assay with CAOV3, the Potency result is “inactive”.
`CC(=O)OCC(=O)[C@H]1CC[C@H]2[C@@H]3CCC4=CC(=O)CC[C@]4(C)[C@H]3CC[C@]12C`: the Potency entry in the assay with TAB109, in the assay with TAB113, in the assay on TAB165, in the assay on MCC-13, with MCC-26 and in the assay on MKL-1 was “inactive” each time. For the same molecule, the Potency entry with MKL-2, in the assay on UISO, in the assay on WaGa, in the assay on C33A and in the assay with CAOV3 was “inactive” in each case. The max response in the assay on CRL-7250 was 1.7%; in the assay with KB-3-1, -19.8%; in the assay with NIH3T3, 0.692%. Further, the molecule was called inactive in the assay with HaCat [1] and in the assay with HACAT [2].
`CCCCCCCCCCCCCCC[C@H](O)[C@@H](N)CO`: the max response was -2.05% with CRL-7250, -24.2% in the assay with HaCat [1], -4.68% in the assay on KB-3-1 and -9.49% with NIH3T3. Moreover, the Potency result in the assay with MCC-13, in the assay with MCC-26, in the assay with MKL-1, in the assay on MKL-2, in the assay on UISO and in the assay on WaGa was “inactive” each time. Moreover, the Potency entry with C33A and in the assay on CAOV3 was “inactive” throughout.
On to `CCN1CCCC(OC(=O)C(c2ccccc2)c2ccccc2)C1` (stereo unspecified), for which, in the assay on CRL-7250, the molecule was called inactive. Moreover, the values for the max response in the assay on HaCat [1], in the assay on KB-3-1 and in the assay on NIH3T3 were -8.51%, -9.59% and 2.04%, respectively. The Potency result in the assay on MCC-13, in the assay on MCC-26, with MKL-1, with MKL-2, with UISO and with WaGa was “inactive” each time. The Potency entry in the assay with C33A and in the assay with CAOV3 was “inactive” each time.
As to `CC(C)n1c(/C=C/[C@@H](O)C[C@@H](O)CC(=O)O)c(-c2ccc(F)cc2)c2ccccc21`, the Potency in the assay on CRL-7250 is 1.5 µM (active); with HEK293 it was 16.8 µM (active); in the assay with NIH3T3, 11.9 µM (active); with MCC-13, 9.44 µM (active); with MCC-26, 13.3 µM (active); with MKL-1, 13.3 µM (active). In addition, the Potency in the assay with UISO was 3.35 µM (active).
`CC1(C)OC[C@@H]2O[C@@]3(C(=O)O)OC(C)(C)O[C@H]3[C@@H]2O1`: the max response was -27.6% with CRL-7250 and -5.58% with NIH3T3. For the same molecule, the call with HEK293 and in the assay on HEK293T was inactive. Further, the Potency entry in the assay on MCC-13, in the assay with MCC-26, in the assay on MKL-1, with MKL-2, in the assay on UISO and with WaGa was “inactive” each time. For the same molecule, the Potency entry in the assay on C33A is “inactive”.
